CtBP-E1A blk: blocks the CtBP interaction with E1A; AlphaScreen GST-E1A/His-CtBP binding, 1536-well; hits give low values; activity change, % (no concentration beside the values); 340,000 tested, 0.49% active; in the data active means activity change below about -65%; inconclusive means mostly about -30% to -63%
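In 5 uL wells, 23 nL compound meets equimolar GST-E1A and His-CtBP (5X stock 125 nM each) for 2 h, 37 °C. Beads (5X, 50 ug/mL) then 1 h, 37 °C, dark.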
IL1B secr inh: inhibitors of inflammasome signaling (IL-1 beta secretion) | THP-1 LPS/ATP IL-1B secretion, AlphaLISA, 16 h; hits give low values | 360,000 tested, 4.7% active | AID 743279 | activity change, % at 57.5 µM; in the data active means activity change below about -50%; inconclusive means mostly about -30% to -49%
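Secreted IL-1B measured by AlphaLISA bead assay after 16 h compound exposure of THP-1 cells; compounds (final up to 57.5 uM) added 1 h before LPS (250 ng/mL) and ATP (1.25 mM) stimulation; lower signal means less secretion.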
DT40 TDP1 no CPT: qHTS for Inhibitors of human tyrosyl-DNA phosphodiesterase 1 (TDP1): qHTS in cells in absence of CPT | DT40 Tdp1-/- hTDP1 cells, no CPT, ATP luminescence, 48 h | Potency, µM (doses to about 46.2 µM), for the others: top-dose activity change, negative = growth inhibition, actives largely listed as inhibitors | 420,000 tested, 15% active; further: potency means the concentration at half of the fitted maximal effect; nearly all actives have a fitted effect of over 55% in size
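Luminescent ATP content (CellTiter-Glo) served as the growth readout. Knockout chicken DT40 cells expressing human TDP1 were exposed to compounds without camptothecin for a minimum 48 hr at 37 °C.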
Six1-Eya2 blk: blocks human Six1 binding to Eya2; Q15475+O00167; AlphaScreen GST-Six1/His-Eya2 binding, biochemical; hits give low values; activity change, % (concentration not given with the values); 360,000 tested, 0.56% active; AID 651725; in the data active means activity change below about -65%; inconclusive means mostly about -30% to -63%
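Homogeneous AlphaScreen proximity assay pairing GST-Six1 with His-tagged Eya2 (added as 5X mix: 250 nM and 500 nM) in 50 mM Tris pH 8.0, 300 mM NaCl, 1 mM TCEP. Glutathione donor and nickel acceptor beads; 1 h, 37 °C, dark.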
DT40 TDP1 CPT: DT40-hTDP1 cell growth loss with CPT | chicken DT40 Tdp1-/-;hTDP1 cells + 20 nM CPT, ATP luminescence, 48 h | Potency, µM (titrated, usually from 46.2 µM), inactives show at the highest dose activity change, negative = growth inhibition, most hits filed as inhibitors | 420,000 tested, 12% active; further: potency means the concentration at half of the fitted maximal effect; nearly all actives have a fitted effect of over 55% in size
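Cell growth measured by CellTiter-Glo luminescence after a minimum 48 h, 37 C compound exposure with 20 nM CPT in Tdp1-knockout DT40 cells stably expressing hTDP1, seeded 400/well; qHTS titration format.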
TDP1 inh: blocks human tyrosyl-DNA phosphodiesterase 1; Q9NUW8; recombinant TDP1, AlphaScreen DNA substrate cleavage; Potency, µM (titrated, usually from 130 µM), inactives show at the highest dose activity change, negative = inhibition, hits mostly inhibitors; 350,000 tested, 0.28% active; further: potency means the concentration at half of the fitted maximal effect; nearly all actives have a fitted effect of over 40% in size
Target sequence (Q9NUW8 whole entry, looked up): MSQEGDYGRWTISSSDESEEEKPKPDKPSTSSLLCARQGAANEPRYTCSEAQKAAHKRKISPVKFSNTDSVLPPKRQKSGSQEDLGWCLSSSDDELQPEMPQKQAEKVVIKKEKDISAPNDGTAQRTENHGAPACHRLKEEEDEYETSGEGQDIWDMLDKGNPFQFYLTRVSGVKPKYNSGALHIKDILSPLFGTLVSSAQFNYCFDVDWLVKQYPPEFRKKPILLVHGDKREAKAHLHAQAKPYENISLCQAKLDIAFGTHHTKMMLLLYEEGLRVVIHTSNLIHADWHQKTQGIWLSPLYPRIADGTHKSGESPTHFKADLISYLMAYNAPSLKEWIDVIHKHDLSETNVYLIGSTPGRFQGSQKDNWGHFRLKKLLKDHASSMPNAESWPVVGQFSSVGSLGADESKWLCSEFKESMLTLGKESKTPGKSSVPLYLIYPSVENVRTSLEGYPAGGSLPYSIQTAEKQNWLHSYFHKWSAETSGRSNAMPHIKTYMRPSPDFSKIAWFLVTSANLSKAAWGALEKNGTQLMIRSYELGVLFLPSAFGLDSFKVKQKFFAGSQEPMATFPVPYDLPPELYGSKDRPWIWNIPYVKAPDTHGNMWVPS
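Recombinant E. coli-expressed Tdp1 (1 nM) preincubated with compound 15 min at RT, then 5'-biotin/3'-phosphotyrosine-FITC DNA substrate (15 nM) added for 5 min. AlphaScreen beads (10 ug/ml) added, 10 min RT; tyrosine-FITC cleavage read as signal loss.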
Active calls of the source: *; ? = inconclusive; . = no result shown; [ ] = another dose, or the depositor's remark. A selection: hits, their analogues and other compounds. The true share with any hit is near 18%. Unless noted, the call rests on the fitted dose curve; in most records, active means well fitted curve in the direction sought with a large enough effect; inconclusive means small, poorly fitted or top-dose-only effect, or another doubt; inactive means no such curve, though single readings can be large; an effect the other way counts as inactive or inconclusive. On the % scale 0 is the no-effect control and ±100 the full control effect.

SMILES	CtBP-E1A blk	IL1B secr inh	DT40 TDP1 no CPT	Six1-Eya2 blk	DT40 TDP1 CPT	TDP1 inh
CCC(=O)N1N=C(c2ccc(NS(=O)(=O)CC)cc2)CC1c1ccc(C)cc1 (stereo not drawn)	.	3.7	?	4.3	?	2.3%
CCCN1CNc2c(c(=O)[nH]c(=S)n2CCc2cccc(C)c2C)C1	.	.	12.6µM*	.	?	0.9%
CNc1snc(C)c1C(=O)OC(C)C(=O)c1ccc(F)cc1 (stereo not drawn)	6.8	-20.2	20.6µM*	8.2	18.4µM*	0.4%
COc1ccc(-c2noc(C)c2-c2ccc3ccccc3n2)c(O)c1	-4.1	-9.6	?	-17.5	?	5.9%
COc1ccccc1-c1cc(C(=O)Nc2cc(C)n(Cc3ccc(Cl)cc3)n2)no1	4.1	5.5	-16.9%	1.8	?	4.4%
CCN(CC)CCCNc1cc(C)nc2cc(-c3cccs3)nn12	-1.2	-101.4*	-3.9%	-1.5	17.9%	11.1%
Cc1ccc(-c2ccc(CN3C(C)C(=O)N(Cc4cn(Cc5ccco5)nn4)CCS3(=O)=O)cc2)cc1 (stereo not drawn)	1.0	-9.7	?	-10.6	?	.
CCOc1ccccc1C(=O)NC(C(=O)NCc1ccc(F)cc1)C(C)C (stereo not drawn)	0.1	34.3	?	2.9	?	1.2%
Cc1nnc(N2CCC(C(=O)NCCc3ccccc3)CC2)c2nn(-c3ccccc3)c(C)c12	.	.	25.9µM*	.	?	2.8%
CCOC(=O)N1CCC(NC(=O)c2cc(COc3ccccc3SC)on2)CC1	0.0	-22.4	1.46µM*	0.3	3.66µM*	2.4%[56.1 µM]
COc1ccccc1N1C(=O)C(Cl)=C(Nc2ccccc2O)C1=O	-1.1	28.6	?	-11.2	?	7.9%
NC1=C(Br)C(=O)c2ncccc2C1=O	-3.1	-97.6*	1.64µM*	?	0.651µM*	.
CCOC(=O)c1cnc(-n2nc(C)cc2C)nc1NCc1ccccc1	?	-111.4*	5.17µM*	-3.4	3.26µM*	2.3%
O=C(Nc1cc(Cl)ccc1-n1cncn1)c1ccco1	-1.1	-9.5	10.8%	6.0	-6.4%	.
O=c1c2cc(Br)ccc2nc(-c2ccc(Cl)cc2)n1O	2.4	7.4	?	-2.8	?	.
COc1ccc(S(=O)(=O)N(C)C[C@@H]2Oc3cc(Br)ccc3S(=O)(=O)N([C@H](C)CO)C[C@@H]2C)cc1	-10.8	-20.0	16.4µM*	-25.8	?	.
Clc1cccc2c1CN(C1=NCCN1)C2	.	.	?	.	?	9.9%[56.1 µM]
CNc1nc(N)c(C(=O)C23CC4CC(CC(C4)C2)C3)s1	-23.5	-14.4	-24.2%	-6.9	-12.1%	5.4%
CC1=C(c2ccc(C(C)C)cc2)S(=O)(=O)N=C1N1CCN(c2ccccc2F)CC1	.	.	18.4µM*	.	?	11.4%
O=C(CCl)Nc1cccc(S(=O)(=O)NC2=NCCC2)c1	3.1	-98.9*	6.51µM*	8.4	8.2µM*	0.6%
O=[N+]([O-])c1cccc(-c2ccc(SCc3ccccn3)nn2)c1	-0.6	?	25.9µM*	-19.3	?	6.3%
FC(F)(F)c1ccccc1-c1ccc2ncnc(NCc3cccnc3)c2c1	.	.	7.31µM*	.	2.06µM*	.
CCOc1ccc(CCNc2ncnc3onc(-c4ccc(F)cc4)c23)cc1OCC	.	.	23.1µM*	.	?	3.8%
COc1ccc(-n2c(SCc3ccc([N+](=O)[O-])cc3)nnc2-c2ccc(C)cc2)cc1	-16.0	-50.0*	?	-18.9	?	-2.7%
CC(=O)Nc1cc(-c2ccc(N3CCN(C)CC3)cc2)cn2c(-c3ccccc3)cnc12	-29.6	.	16.4µM*	-28.2	20.6µM*	.
SMILES	CtBP-E1A blk	IL1B secr inh	DT40 TDP1 no CPT	Six1-Eya2 blk	DT40 TDP1 CPT	TDP1 inh
CC[C@H](C)[C@H]1CNC(=S)N1CC1CCN(CCCC2CCCC2)CC1	-3.5	-28.5	?	0.5	?	.
COc1ccc(OC)c(CNC(=O)CCn2nc(C)c3c(C)n(-c4ccccc4)nc3c2=O)c1	1.2	9.4	10.3%	3.6	-3.9%	1.3%
Cc1ccc(Cl)cc1Nc1nc(-c2sc(NC(=O)c3cccc(Cl)c3)nc2C)cs1	.	.	.	.	.	9.6%
COc1ccc(CCc2nnc(CCC(=O)N(C)Cc3ccnc4ccccc34)o2)cc1	2.4	-27.7	4.61µM*	0.7	?	2.6%
COc1ccc(NC(=O)CCS(=O)(=O)c2nc(-c3ccc4c(c3)OCO4)cc(C(F)(F)F)n2)cc1OC	.	.	?	.	?	5.9%
CCN(c1cccc(C(F)(F)F)c1)S(=O)(=O)c1ccc2c(c1)CCN2C(C)=O	3.5	?	?	0.6	?	-1.1%
COC(=O)C1=C(C)[C@H](O)[C@@H](C)[C@](C)(c2cc(OC)c(C)c(OC)c2COc2ccccc2)O1	.	.	.	.	.	5.6%
COc1ccccc1CCC(=O)OCC(=O)Nc1ccc(S(N)(=O)=O)cc1	11.3	47.5	-8.9%	-14.5	0.0%	-2.3%
COc1ccc2[nH]c(=O)c(CN(C(=O)c3cccc(Cl)c3)c3ccccc3C)cc2c1	.	.	?	.	?	6.1%
COc1cccc(C(NC(C)=O)c2nc(-c3cc4ccccc4o3)cs2)c1 (stereo not drawn)	2.8	44.3	?	4.7	?	.
CCCCOC(=O)Nc1ccc(C)c(Cl)c1	21.5	-1.5	?	24.0	?	-3.4%
CCCC(=O)N1CCCC1(C)C(=O)Nc1ccc(C)c(C)c1 (stereo not drawn)	7.8	-1.4	-16.3%	8.5	4.5%	.
C=COC(=O)/C=C/C	.	.	.	.	.	10.8%
COc1ccc(OCc2cc(C(=O)NCCN3CCCc4ccccc43)no2)c(Cl)c1	-19.0	-3.4	18.4µM*	?	14.6µM*	9.9%
CC(=O)c1cccc(S(=O)(=O)Nc2cccc(S(=O)(=O)NC3=NCCC3)c2)c1	-6.6	-7.1	-1.5%	9.5	-5.0%	3.0%
Cn1c2cc(C(=O)O)sc2c2cnn(Cc3ccccc3F)c(=O)c21	.	.	.	.	.	1.0%
C/C(=N\NC(=O)C1CC1)c1ccc(C)c(C)c1	2.0	-6.1	2.7%	2.2	6.1%	2.0%
CCc1ccc2nc(N3CCN(C(=O)C(C)(C)C)CC3)sc2c1	.	-1.6	18.4µM*	7.1	?	1.4%

High-throughput results as filed in PubChem BioAssay.
